# Target: Solute carrier family 2, facilitated glucose transporter member 1 (Homo sapiens) (UniProt P11166)
# Test: ST_JUDE_LEISH: Cytotoxicity at 2uM final concentration against transgenic Leishmania Mexicana promastigotes LmGLUT1 that are glucose transport deficient and complemented with the human glucose transporter GLUT1. Activity is measured by DNA content using SYBR green in vitro
# Type: functional
# Sequence of Solute carrier family 2, facilitated glucose transporter member 1 (Homo sapiens) (P11166 whole entry): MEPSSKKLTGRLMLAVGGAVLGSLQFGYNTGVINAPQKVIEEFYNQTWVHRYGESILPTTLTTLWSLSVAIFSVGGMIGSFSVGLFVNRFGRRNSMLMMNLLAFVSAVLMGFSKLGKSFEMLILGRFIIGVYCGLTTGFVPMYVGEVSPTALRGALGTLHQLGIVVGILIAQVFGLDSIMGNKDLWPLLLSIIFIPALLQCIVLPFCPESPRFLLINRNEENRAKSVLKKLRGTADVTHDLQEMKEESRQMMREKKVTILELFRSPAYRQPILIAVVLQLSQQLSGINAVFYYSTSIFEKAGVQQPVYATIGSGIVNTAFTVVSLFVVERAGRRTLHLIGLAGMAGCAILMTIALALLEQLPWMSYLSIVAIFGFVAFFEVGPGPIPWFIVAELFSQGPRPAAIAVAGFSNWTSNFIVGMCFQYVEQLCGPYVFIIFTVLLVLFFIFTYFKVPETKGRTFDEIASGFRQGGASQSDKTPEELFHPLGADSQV
row,SMILES,inhibition [%]
1,CCC[C@@H]([C@@H](Cc1ccc(C)s1)C(=O)N[C@@H](CNC(C)=O)C(=O)Nc1nccs1)N(O)C=O,12
2,CCN1CCN(C(=O)NC(C(=O)N(C)Cc2ccc(-c3ccc(C(F)(F)F)cc3)cc2)c2cccs2)C(=O)C1=O (stereo not given),1.34
3,c1ccc2c(c1)ncn2-c1ccnc(Nc2ccncc2)n1,6.4
4,Clc1ccc(-c2ccc(C=NNc3nc(=Nc4ccccc4)[nH]c(=Nc4ccccc4)[nH]3)o2)cc1Cl,-3.26
5,CC(C)[C@H](NC(=O)c1ccc(O)c(-c2ccc(Cl)c(Cl)c2)c1)C(=O)NCCN1CCCC1,-0.22
6,Cc1cc(N2CCC(C)CC2)nc2cc(O)ccc12,1
7,CCCCC1(c2ccc(F)cc2)NC(=O)N(CC(=O)c2cc(C)n(Cc3ccco3)c2C)C1=O (stereo not given),-0.18
8,Cc1cc(N)c2cc(NC(=O)c3ccc4ccccc4c3)ccc2n1,3.68
9,CCCC(C)Nc1nc(C)cc(N[C@@H](Cc2ccccc2)C(=O)NCCc2ccccc2)n1 (stereo not given in full),2.61
10,c1cc(CNC2CCCC2)cc(-c2ccc(CNc3ccc4ncccc4c3)cc2)c1,-0.78
11,COc1cc(OC)c(NC(=O)COc2ccc(C)cc2)cc1Cl,1.6
12,CCn1cc(CN2CCCC(C(=O)Nc3ccc(-c4nc5ccccc5[nH]4)cc3)C2)cn1 (stereo not given),3.25
13,CCn1c(-c2nonc2N)nc2c(-c3ccccc3)ncc(OCCCCNCCc3ncc[nH]3)c21,-0.2
14,O=C(Nc1cccc(C(F)(F)F)c1)Nc1ccc(Cl)c(C(F)(F)F)c1,-1.34
15,OC(CNCc1cccc(Oc2ccc(Cl)cc2)c1)c1cc(C(F)(F)F)cc(C(F)(F)F)c1 (stereo not given),0.85
16,Cc1ccc2[nH]cc(/C=C/C(=O)NC3CCC(CCN4CCc5ccc(C#N)cc5CC4)CC3)c2c1 (stereo not given),0.83
17,O=C(NCc1ccco1)c1ccc(S(=O)(=O)c2ccc(Cl)cc2)cc1,0.13
18,N#Cc1ccc(N(CCOc2ccc3c(c2)CCC(=O)N3)Cc2ccccc2C(F)(F)F)cc1C(F)(F)F,7.14
19,COC(=O)c1cccc(CNCc2ccc(-c3ccc(-c4nc5cccc(C)c5[nH]4)s3)cc2)c1,6.31
20,N=C(N)NC(=O)Nc1cc(Cl)c(Cl)c(C(F)(F)F)c1,2.87

row,SMILES,inhibition [%]
1,Cc1cc(-c2cnc(N)c(-c3ccc(N4CCN(C)CC4)nc3)c2)cc(C)c1O,1.2
2,CC(C)(C)c1ccc(CNC(=O)COc2ccc(-c3nnc(-c4cccc([N+](=O)[O-])c4)o3)cc2[N+](=O)[O-])cc1,-0.15
3,CCCC(=O)NC(c1ccc(C(C)C)cc1)c1ccc2cccnc2c1O (stereo not given),2.04
4,Cc1cc(NC(=O)c2cccs2)ccc1OC1CCN(Cc2ccc(C#N)cc2)C1 (stereo not given),2.86
5,COc1cc(F)c2ncc(Cl)c([C@H](O)CN3CCC(NCc4cc5c(cn4)OCCO5)CC3)c2c1,7.62
6,CN1CCN(CCCN(Cc2csc(-c3ccc(CNCc4ccccc4)cc3)n2)S(=O)(=O)c2cccc3cccnc23)CC1,0.74
7,CCCCC(CC)CN1C(=O)C(c2ccccc2)(c2ccccc2)N=C1N (stereo not given),-0.17
8,COc1ccc(NC(=O)C2c3ccccc3C(=O)N(C3CCCC3)C2c2cccs2)cc1 (stereo not given),5.7
9,COc1cc(Nc2nccc(NCC(O)c3ccc(C(F)(F)F)cc3)n2)cc(OC)c1OC (stereo not given),1.6
10,CN(C)CCNC(=O)N1CCCN(c2ncnc3cc(-c4ccccc4)sc23)CC1,8.06
11,Cc1nc2nc(N)nc(N)c2c(C)c1Cc1cccc(C(N)=O)c1,1.17
12,CCn1cnc2c(N3CCCCS3(=O)=O)cc(C(=O)N[C@@H](Cc3ccccc3)[C@H](O)CNC3CCOCC3)cc21,3.99
13,N#Cc1ccc(-c2ccc3nc(N4CCCN(C5CCC5)CC4)ccc3c2)cc1,6.14
14,CN1CCCN(Cc2ccc(-c3ccc(NC(=O)c4cccc(C#N)c4)cc3)cc2)CC1,2.3
15,CCNc1cc(CC)nc(Nc2ccc(C)cc2)n1,33.4
16,CCCN(Cc1nnc(-c2cccs2)o1)C(=O)C1COc2ccccc2O1 (stereo not given),1.59
17,CCCCCCCCn1c2c(c(=N)c3c1CCC3)CCC2,87.3
18,c1ccc(CN2CCC(NCc3ccccc3-c3ccc(CNCc4ccc5c(c4)OCO5)cc3)CC2)cc1,11.8
19,c1ccc(COc2ccc(Cn3ccc(-c4ccc(-n5ccnc5)cc4)n3)cc2)cc1.c1ccc(COc2ccc(Cn3nccc3-c3ccc(-n4ccnc4)cc3)cc2)cc1,0.24
20,COc1ccc(NC(=O)c2c(NC(=O)c3cccs3)sc3c2CCCC3)cc1,0.31

# Target: Hexose transporter 1 (Plasmodium falciparum) (UniProt O97467)
# Test: ST_JUDE_LEISH: Cytotoxicity at 2uM final concentration against transgenic Leishmania Mexicana promastigotes LmPfHT that are glucose transport deficient and complemented with the Plasmodium falciparum hexose transporter. Activity is measured by DNA content using SYBR green in vitro
# Type: functional
row,SMILES,inhibition [%]
1,CCC[C@@H]([C@@H](Cc1ccc(C)s1)C(=O)N[C@@H](CNC(C)=O)C(=O)Nc1nccs1)N(O)C=O,9.56
2,CCN1CCN(C(=O)NC(C(=O)N(C)Cc2ccc(-c3ccc(C(F)(F)F)cc3)cc2)c2cccs2)C(=O)C1=O (stereo not given),0.77
3,c1ccc2c(c1)ncn2-c1ccnc(Nc2ccncc2)n1,6.42
4,Clc1ccc(-c2ccc(C=NNc3nc(=Nc4ccccc4)[nH]c(=Nc4ccccc4)[nH]3)o2)cc1Cl,-1.12
5,CC(C)[C@H](NC(=O)c1ccc(O)c(-c2ccc(Cl)c(Cl)c2)c1)C(=O)NCCN1CCCC1,-0.09
6,Cc1cc(N2CCC(C)CC2)nc2cc(O)ccc12,0.44
7,CCCCC1(c2ccc(F)cc2)NC(=O)N(CC(=O)c2cc(C)n(Cc3ccco3)c2C)C1=O (stereo not given),0.18
8,Cc1cc(N)c2cc(NC(=O)c3ccc4ccccc4c3)ccc2n1,4.64
9,CCCC(C)Nc1nc(C)cc(N[C@@H](Cc2ccccc2)C(=O)NCCc2ccccc2)n1 (stereo not given in full),3.38
10,c1cc(CNC2CCCC2)cc(-c2ccc(CNc3ccc4ncccc4c3)cc2)c1,0.28
11,COc1cc(OC)c(NC(=O)COc2ccc(C)cc2)cc1Cl,1.59
12,CCn1cc(CN2CCCC(C(=O)Nc3ccc(-c4nc5ccccc5[nH]4)cc3)C2)cn1 (stereo not given),3.52
13,CCn1c(-c2nonc2N)nc2c(-c3ccccc3)ncc(OCCCCNCCc3ncc[nH]3)c21,-0.76
14,O=C(Nc1cccc(C(F)(F)F)c1)Nc1ccc(Cl)c(C(F)(F)F)c1,-2.17
15,OC(CNCc1cccc(Oc2ccc(Cl)cc2)c1)c1cc(C(F)(F)F)cc(C(F)(F)F)c1 (stereo not given),-0.5
16,Cc1ccc2[nH]cc(/C=C/C(=O)NC3CCC(CCN4CCc5ccc(C#N)cc5CC4)CC3)c2c1 (stereo not given),4.1
17,O=C(NCc1ccco1)c1ccc(S(=O)(=O)c2ccc(Cl)cc2)cc1,1.22
18,N#Cc1ccc(N(CCOc2ccc3c(c2)CCC(=O)N3)Cc2ccccc2C(F)(F)F)cc1C(F)(F)F,4.94
19,COC(=O)c1cccc(CNCc2ccc(-c3ccc(-c4nc5cccc(C)c5[nH]4)s3)cc2)c1,2.96
20,N=C(N)NC(=O)Nc1cc(Cl)c(Cl)c(C(F)(F)F)c1,3.46

row,SMILES,inhibition [%]
1,Cc1cc(-c2cnc(N)c(-c3ccc(N4CCN(C)CC4)nc3)c2)cc(C)c1O,0.69
2,CC(C)(C)c1ccc(CNC(=O)COc2ccc(-c3nnc(-c4cccc([N+](=O)[O-])c4)o3)cc2[N+](=O)[O-])cc1,-0.74
3,CCCC(=O)NC(c1ccc(C(C)C)cc1)c1ccc2cccnc2c1O (stereo not given),3.11
4,Cc1cc(NC(=O)c2cccs2)ccc1OC1CCN(Cc2ccc(C#N)cc2)C1 (stereo not given),4.23
5,COc1cc(F)c2ncc(Cl)c([C@H](O)CN3CCC(NCc4cc5c(cn4)OCCO5)CC3)c2c1,7.47
6,CN1CCN(CCCN(Cc2csc(-c3ccc(CNCc4ccccc4)cc3)n2)S(=O)(=O)c2cccc3cccnc23)CC1,5.92
7,CCCCC(CC)CN1C(=O)C(c2ccccc2)(c2ccccc2)N=C1N (stereo not given),0.02
8,COc1ccc(NC(=O)C2c3ccccc3C(=O)N(C3CCCC3)C2c2cccs2)cc1 (stereo not given),4.78
9,COc1cc(Nc2nccc(NCC(O)c3ccc(C(F)(F)F)cc3)n2)cc(OC)c1OC (stereo not given),2.84
10,CN(C)CCNC(=O)N1CCCN(c2ncnc3cc(-c4ccccc4)sc23)CC1,5.39
11,Cc1nc2nc(N)nc(N)c2c(C)c1Cc1cccc(C(N)=O)c1,1.95
12,CCn1cnc2c(N3CCCCS3(=O)=O)cc(C(=O)N[C@@H](Cc3ccccc3)[C@H](O)CNC3CCOCC3)cc21,2.96
13,N#Cc1ccc(-c2ccc3nc(N4CCCN(C5CCC5)CC4)ccc3c2)cc1,7
14,CN1CCCN(Cc2ccc(-c3ccc(NC(=O)c4cccc(C#N)c4)cc3)cc2)CC1,0.34
15,CCNc1cc(CC)nc(Nc2ccc(C)cc2)n1,28.9
16,CCCN(Cc1nnc(-c2cccs2)o1)C(=O)C1COc2ccccc2O1 (stereo not given),3.17
17,CCCCCCCCn1c2c(c(=N)c3c1CCC3)CCC2,91.5
18,c1ccc(CN2CCC(NCc3ccccc3-c3ccc(CNCc4ccc5c(c4)OCO5)cc3)CC2)cc1,10.4
19,c1ccc(COc2ccc(Cn3ccc(-c4ccc(-n5ccnc5)cc4)n3)cc2)cc1.c1ccc(COc2ccc(Cn3nccc3-c3ccc(-n4ccnc4)cc3)cc2)cc1,1.54
20,COc1ccc(NC(=O)c2c(NC(=O)c3cccs3)sc3c2CCCC3)cc1,2.45
